Results from PubChem BioAssay (NCATS).
Results filed as inconclusive are left out. A number with no mark means an inactive call. Activity calls are given as the source filed them. Calls follow the shape of the dose curve; as a rule, active = well fitted cell-killing curve with a large enough effect; inconclusive = small, poorly fitted or top-dose-only effect, or effect the other way; inactive = no such curve, though single readings can be large or run the other way.

How the values were obtained:
[1] = Quantitative High-Throughput drug screen in 47 multiple myeloma cell lines against the NCATS MIPE library collection: MM1R_ATCC cell viability assay (AID 1918981); also: nearly all actives have a fitted effect of over 35% in size
In short: (§1)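 Plated at 500 cells per well, myeloma lines received MIPE 4.0 compounds by pin tool. Following 48 h culture at 37 °C, CellTiter-Glo luminescence gave viability relative to DMSO and media-only controls.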

[2] = Quantitative High-Throughput drug screen in 47 multiple myeloma cell lines against the NCATS MIPE library collection: LP1_DSMZ cell viability assay (AID 1918982); also: nearly all actives have a fitted effect of over 35% in size
In short: as §1

[3] = Quantitative High-Throughput drug screen in 47 multiple myeloma cell lines against the NCATS MIPE library collection: KMS28PE_JCRB cell viability assay (AID 1918983); also: nearly all actives have a fitted effect of over 35% in size
In short: as §1

[4] = Quantitative High-Throughput drug screen in 47 multiple myeloma cell lines against the NCATS MIPE library collection: L363_DSMZ cell viability assay (AID 1918984); settings: L363 myeloma viability, CellTiter-Glo ATP luminescence, 48 h; viability (% of control): at 45.8 µM (top of the series); also: nearly all actives have a fitted effect of over 40% in size
In short: as §1

[5] = Quantitative High-Throughput drug screen in 47 multiple myeloma cell lines against the NCATS MIPE library collection: KMS34_JCRB cell viability assay (AID 1918985); also: nearly all actives have a fitted effect of over 40% in size
In short: as §1

[6] = Quantitative High-Throughput drug screen in 47 multiple myeloma cell lines against the NCATS MIPE library collection: OCIMY7_PLB cell viability assay (AID 1918987); settings: OCI-MY7 myeloma viability, CellTiter-Glo ATP, 48 h; viability (% of DMSO): at 45.8 µM (top of the series); also: nearly all actives have a fitted effect of over 65% in size
In short: as §1

[7] = Quantitative High-Throughput drug screen in 47 multiple myeloma cell lines against the NCATS MIPE library collection: OCIMY5_PLB cell viability assay (AID 1918988); also: nearly all actives have a fitted effect of over 65% in size
In short: as §1

[8] = Quantitative High-Throughput drug screen in 47 multiple myeloma cell lines against the NCATS MIPE library collection: OPM1_PLB cell viability assay (AID 1918989); also: nearly all actives have a fitted effect of over 40% in size;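 as to viability (% of control): 100% = DMSO-only wells and 0% = media-only wells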
In short: as §1

[9] = Quantitative High-Throughput drug screen in 47 multiple myeloma cell lines against the NCATS MIPE library collection: SKMM1_PLB cell viability assay (AID 1919863); settings: SKMM1 myeloma viability, CellTiter-Glo ATP, 48 h; viability: stronger effect = lower value; also: nearly all actives have a fitted effect of over 35% in size
In short: as §1

[10] = Quantitative High-Throughput drug screen in 47 multiple myeloma cell lines against the NCATS MIPE library collection: U266_ATCC cell viability assay (AID 1919864); also: nearly all actives have a fitted effect of over 35% in size;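 as to viability (% of DMSO control): 0% = media-only wells without cells and 100% = DMSO-only wells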
In short: as §1

[11] = Quantitative High-Throughput drug screen in 47 multiple myeloma cell lines against the NCATS MIPE library collection: XG6_PLB cell viability assay (AID 1919865); also: nearly all actives have a fitted effect of over 40% in size;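 as to viability (% of control): 100% = DMSO-only wells and 0% = media-only wells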
In short: as §1

[12] = Quantitative High-Throughput drug screen in 47 multiple myeloma cell lines against the NCATS MIPE library collection: XG1_PLB cell viability assay (AID 1919866); also: nearly all actives have a fitted effect of over 35% in size
In short: as §1

[13] = Quantitative High-Throughput drug screen in 47 multiple myeloma cell lines against the NCATS MIPE library collection: UTMC2_PLB cell viability assay (AID 1919868); settings: CellTiter-Glo ATP luminescence, 48 h; viability (% of DMSO control): at 45.8 µM (top of the series); also: nearly all actives have a fitted effect of over 55% in size;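 as to viability (% of DMSO control): 100% = DMSO-only wells and 0% = media-only wells without cells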
In short: as §1

[14] = Quantitative High-Throughput drug screen in 47 multiple myeloma cell lines against the NCATS MIPE library collection: RPMI8226_ATCC cell viability assay (AID 1919871); also: nearly all actives have a fitted effect of over 30% in size
In short: as §1

[15] = Quantitative High-Throughput drug screen in 47 multiple myeloma cell lines against the NCATS MIPE library collection: OPM2_DSMZ cell viability assay (AID 1919872); also: nearly all actives have a fitted effect of over 30% in size
In short: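 Relative luminescence from CellTiter-Glo served as the viability signal, referenced to DMSO-treated (100%) and cell-free medium (0%) controls. Treatment lasted 48 hours at 37C with 500 cells per well.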

[16] = Quantitative High-Throughput drug screen in 47 multiple myeloma cell lines against the NCATS MIPE library collection: KMS11_JCRBsus cell viability assay (AID 1919873); also: nearly all actives have a fitted effect of over 50% in size;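 as to viability (% of control): 100% = DMSO-only wells and 0% = media-only wells without cells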
In short: as §1

[17] = Quantitative High-Throughput drug screen in 47 multiple myeloma cell lines against the NCATS MIPE library collection: VP6_DJ cell viability assay (AID 1919867); also: nearly all actives have a fitted effect of over 40% in size
In short: as §1

[18] = Quantitative High-Throughput drug screen in 47 multiple myeloma cell lines against the NCATS MIPE library collection: PE2_PLB cell viability assay (AID 1919869); also: nearly all actives have a fitted effect of over 35% in size;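 as to viability (% of control): 100% = DMSO-only wells and 0% = cell-free media-only wells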
In short: as §1

[19] = Quantitative High-Throughput drug screen in 47 multiple myeloma cell lines against the NCATS MIPE library collection: PCM6_Riken cell viability assay (AID 1919870); also: nearly all actives have a fitted effect of over 30% in size;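 as to viability (% of control): 100% = DMSO-only wells and 0% = media-only wells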
In short: as §1

[20] = Quantitative High-Throughput drug screen in 47 multiple myeloma cell lines against the NCATS MIPE library collection: KMS28BM_JCRB cell viability assay (AID 1919874); also: nearly all actives have a fitted effect of over 35% in size
In short: as §1
Potency is read from the fitted curve at half-maximal effect.

OC[C@H]1O[C@@H](O[C@H]2[C@@H](O)[C@@](O)(CO)O[C@@H]2CO)[C@H](O)[C@@H](O)[C@@H]1O
Potency [1]: inactive | Potency [2]: inactive | Potency [3]: inactive | Potency [4]: inactive | Potency [5]: inactive | Potency [6]: inactive | Potency [7]: inactive | Potency [8]: inactive | viability [9]: 96.6% | Potency [10]: inactive | Potency [11]: inactive | Potency [12]: 3.72 µM (active) | Potency [13]: inactive | Potency [14]: inactive | Potency [15]: inactive | Potency [16]: inactive

COc1cc2nc(-c3cc(F)ccc3O)nc(N[C@@H]3CNC[C@@H]3C(C)(C)O)c2cc1OC
Potency [1]: 9.35 µM (active) | Potency [2]: 9.35 µM (active) | Potency [3]: 20.9 µM (active) | Potency [4]: 1.87 µM (active) | Potency [5]: 16.6 µM (active) | Potency [6]: 2.64 µM (active) | Potency [7]: 13.2 µM (active) | Potency [10]: 20.9 µM (active) | Potency [11]: 0.935 µM (active) | Potency [17]: 5.26 µM (active) | Potency [18]: 7.43 µM (active) | Potency [19]: 2.96 µM (active) | Potency [15]: 16.6 µM (active) | Potency [16]: 5.26 µM (active) | Potency [20]: 4.18 µM (active)

O=S(=O)(NCCNCC=Cc1ccc(Br)cc1)c1cccc2cnccc12
Potency [1]: 20.9 µM (active) | Potency [2]: 7.43 µM (active) | Potency [3]: 18.7 µM (active) | Potency [4]: 2.96 µM (active) | Potency [6]: 23.5 µM (active) | Potency [7]: 14.8 µM (active) | Potency [9]: 18.7 µM (active) | Potency [11]: 2.64 µM (active) | Potency [12]: 5.26 µM (active) | Potency [17]: 5.26 µM (active) | Potency [13]: 7.43 µM (active) | Potency [18]: 16.6 µM (active) | Potency [19]: 16.6 µM (active) | Potency [14]: 20.9 µM (active) | Potency [16]: 16.6 µM (active) | Potency [20]: 16.6 µM (active)

C[C@@H]1[C@H](C)CC[C@]2(C(=O)O)CC[C@]3(C)C(=CC[C@@H]4[C@@]5(C)CC[C@H](O)C(C)(C)[C@H]5CC[C@]43C)[C@@H]12
Potency [1]: 21.5 µM (active) | Potency [2]: 48.1 µM (active) | Potency [3]: 38.2 µM (active) | Potency [4]: inactive | Potency [5]: 34 µM (active) | Potency [7]: 1.52 µM (active) | Potency [8]: inactive | Potency [9]: 24.1 µM (active) | Potency [12]: 1.36 µM (active) | Potency [18]: inactive | Potency [19]: 12.1 µM (active) | Potency [14]: 27 µM (active) | Potency [15]: 42.9 µM (active) | Potency [16]: inactive

Cc1ccccc1-n1c(Cn2nc(-c3cccc(O)c3)c3c(N)ncnc32)nc2cccc(C)c2c1=O
Potency [1]: 9.35 µM (active) | Potency [2]: 11.8 µM (active) | Potency [3]: 9.35 µM (active) | Potency [4]: 2.35 µM (active) | Potency [5]: 3.32 µM (active) | Potency [7]: 10.5 µM (active) | Potency [8]: 2.35 µM (active) | Potency [9]: 8.33 µM (active) | Potency [11]: 0.935 µM (active) | Potency [12]: 2.09 µM (active) | Potency [17]: 1.05 µM (active) | Potency [13]: 4.18 µM (active) | Potency [18]: 2.35 µM (active) | Potency [19]: 5.9 µM (active) | Potency [14]: 13.2 µM (active) | Potency [15]: 8.33 µM (active) | Potency [16]: 6.62 µM (active) | Potency [20]: 7.43 µM (active)

NC[C@H]1O[C@H](O[C@@H]2[C@@H](O)[C@@H](O[C@H]3O[C@H](CO)[C@@H](O)[C@H](N)[C@@H]3O)[C@H](N)C[C@@H]2N)[C@H](O)[C@@H](O)[C@H]1O
Potency [1]: inactive | Potency [2]: inactive | Potency [3]: inactive | Potency [4]: inactive | Potency [5]: inactive | Potency [8]: inactive | viability [9]: 120% | Potency [12]: inactive | Potency [17]: 16.6 µM (active) | Potency [18]: inactive | Potency [19]: inactive | Potency [14]: inactive | Potency [15]: inactive | Potency [16]: inactive | Potency [20]: inactive

OC[C@H]1O[C@@H](Oc2ccc(O)cc2)[C@H](O)[C@@H](O)[C@H]1O
Potency [1]: inactive | Potency [2]: inactive | Potency [3]: inactive | Potency [4]: inactive | Potency [5]: inactive | Potency [8]: inactive | Potency [17]: 7.43 µM (active) | Potency [13]: 9.35 µM (active) | Potency [19]: inactive | Potency [14]: inactive | Potency [15]: inactive

CN1C(=O)C(Cc2c[nH]c3ccccc23)NC1=S (stereo not given)
Potency [1]: inactive | Potency [2]: inactive | Potency [3]: inactive | Potency [4]: inactive | Potency [5]: inactive | Potency [8]: inactive | Potency [9]: 0.418 µM (active) | Potency [10]: 5.9 µM (active) | Potency [11]: inactive | Potency [12]: inactive | Potency [17]: 7.43 µM (active) | Potency [13]: 2.96 µM (active) | Potency [18]: inactive | Potency [19]: 3.72 µM (active) | Potency [14]: inactive | Potency [15]: inactive | Potency [20]: inactive

CN(C)CCN(Cc1ccc(Cl)cc1)c1ccccn1
Potency [1]: inactive | Potency [2]: inactive | Potency [3]: 5.9 µM (active) | Potency [4]: inactive | Potency [5]: inactive | Potency [6]: 14.8 µM (active) | Potency [17]: 20.9 µM (active) | Potency [13]: 16.6 µM (active) | Potency [14]: inactive | Potency [15]: inactive | Potency [16]: inactive | Potency [20]: 14.8 µM (active)

CC1=C(CC(=O)O)c2cc(F)ccc2C1=Cc1ccc(S(C)=O)cc1 (stereo not given)
Potency [1]: 3.32 µM (active) | Potency [2]: inactive | Potency [3]: 20.9 µM (active) | Potency [4]: 13.2 µM (active) | Potency [7]: 0.935 µM (active) | Potency [8]: 26.4 µM (active) | viability [9]: 92.7% | Potency [10]: 1.18 µM (active) | Potency [12]: 0.935 µM (active) | Potency [17]: 7.43 µM (active) | Potency [13]: 18.7 µM (active) | Potency [18]: 20.9 µM (active) | Potency [15]: inactive | Potency [16]: 3.72 µM (active) | Potency [20]: 9.35 µM (active)

O=C(Nc1ncc(SCCN2CCCC2)s1)[C@]1(c2ccc(S(=O)(=O)C3CC3)cc2)C[C@@H]1C1CCCCC1
Potency [1]: 16.6 µM (active) | Potency [2]: 20.9 µM (active) | Potency [3]: 23.5 µM (active) | Potency [4]: 7.43 µM (active) | Potency [5]: 18.7 µM (active) | Potency [6]: 18.7 µM (active) | Potency [7]: 14.8 µM (active) | Potency [8]: 16.6 µM (active) | Potency [9]: 23.5 µM (active) | Potency [10]: 8.33 µM (active) | Potency [11]: 10.5 µM (active) | Potency [12]: 8.33 µM (active) | Potency [17]: 9.35 µM (active) | Potency [19]: 8.33 µM (active) | Potency [14]: 23.5 µM (active) | Potency [16]: 7.43 µM (active)
